ABCB6 inh MLPCN: ABCB6 transporter inhibitors, primary screen, K562-ABCB6 cells, flow cytometry, MLPCN library. ATP-binding cassette sub-family B member 6 (Homo sapiens), Q9NP58. K562-ABCB6 porphyrin accumulation, 1 h; stronger effect = lower value. fluorescence ratio to DMSO, % at 10 µM. hit rate 0.19% among 360,000;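 active means fluorescence ratio to DMSO below 75%, the collection mean minus 3 SD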;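 further: signal is porphyrin accumulated inside mitochondria; 100% equals median channel fluorescence of DMSO control wells; lower ratio means ABCB6 inhibition with less porphyrin fluorescence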
Target sequence (Q9NP58 whole entry, looked up): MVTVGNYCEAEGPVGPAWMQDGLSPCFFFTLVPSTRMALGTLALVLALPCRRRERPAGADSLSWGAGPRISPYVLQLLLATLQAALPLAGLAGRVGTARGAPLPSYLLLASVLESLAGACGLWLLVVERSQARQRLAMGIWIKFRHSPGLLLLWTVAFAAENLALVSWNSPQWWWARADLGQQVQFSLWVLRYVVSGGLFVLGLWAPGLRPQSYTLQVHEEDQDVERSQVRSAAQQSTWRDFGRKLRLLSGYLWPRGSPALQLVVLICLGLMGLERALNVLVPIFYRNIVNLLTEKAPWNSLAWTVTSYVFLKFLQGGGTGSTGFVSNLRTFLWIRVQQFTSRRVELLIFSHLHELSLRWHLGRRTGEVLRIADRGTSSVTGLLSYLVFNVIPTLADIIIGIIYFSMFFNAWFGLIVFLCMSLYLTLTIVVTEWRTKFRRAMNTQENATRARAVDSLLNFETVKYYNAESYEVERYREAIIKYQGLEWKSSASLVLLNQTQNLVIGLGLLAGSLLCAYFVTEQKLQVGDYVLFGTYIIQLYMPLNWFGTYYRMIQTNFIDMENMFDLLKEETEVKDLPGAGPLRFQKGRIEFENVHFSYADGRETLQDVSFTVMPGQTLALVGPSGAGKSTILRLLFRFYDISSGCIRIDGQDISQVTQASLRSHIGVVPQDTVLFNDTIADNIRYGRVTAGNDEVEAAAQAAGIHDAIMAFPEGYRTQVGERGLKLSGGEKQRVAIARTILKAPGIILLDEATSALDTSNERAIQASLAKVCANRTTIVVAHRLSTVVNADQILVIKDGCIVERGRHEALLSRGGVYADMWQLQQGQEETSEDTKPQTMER
MsrA inh: bovine MsrA enzyme inhibitors, primary screen, biochemical, absorbance, HTS; inhibition, % at 15.5 µM; hit rate 0.75% among 360,000; purified bovine MsrA, absorbance read-out; Methionine sulfoxide reductase A (Bos taurus); in the data active means inhibition above about 4.5%;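 further: 0% = vehicle wells with enzyme and 100% = reference inhibitor wells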
SMARCA2 activ: SMARCA2 (BRM) function activators, primary screen, cell-based, luminescence, high throughput | hit rate 1% among 370,000 | MG213 cells, MMTV-luciferase reporter, dexamethasone, overnight | activation, % at 9.1 µM; in the data active means activation above about 7.8%;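 further: 0% = vehicle wells and 100% = reference activator wells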
MsrA act: bovine MsrA enzyme activators, primary screen, biochemical, absorbance, HTS; Methionine sulfoxide reductase A (Bos taurus); purified bovine MsrA, absorbance read-out; activation, % at 10.6 µM; hit rate 0.3% among 360,000; in the data active means activation above about 7.5%;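 further: 0% = vehicle and 100% = reference activator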
SMARCA2 conf: SMARCA2 (BRM) function activators, confirmation, cell-based, luminescence, triplicate. activation, % at 9.1 µM. MG213 cells, MMTV-luciferase with dexamethasone, overnight; MG213 cells expressing E1A, Rb sequestered; DMSO wells 0%, reference activator 100%. hit rate 30% among 3,500. AID 652260, 2013. shares compounds with SMARCA2 activ;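 active means activation above its plate's cutoff, the mean activation of tested wells plus 3 SD, cut at about 7.9% in these data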
GAL4-VP16 Luc: GAL4-VP16 luciferase reporter activation, counter-screen for SMARCA2 (BRM) activator project, cell-based, pG5luc, luminescence, high throughput | activation, % at 9.1 µM | HEK293 GAL4-VP16 pG5luc reporter; scaled: DMSO wells 0%, SAHA wells 100% | shares compounds with SMARCA2 activ | hit rate 41% among 3,500 | AID 686939, 2013;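 active means activation above the solvent-only control well mean plus 3 SD, averaged across control plates, cut at about 5.2% in these data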
* = called active by the depositor; nt = not tested or not shown. In the library only some 2.1% were active in any assay of this set; here they are far more common.

SMILES | ABCB6 inh MLPCN | MsrA inh | SMARCA2 activ | MsrA act | SMARCA2 conf | GAL4-VP16 Luc
CC(=O)Nc1ccc(-c2nc3c(C)cccc3[nH]2)cc1 | 99 | 1 | 13* | -5 | 20* | 17*
CCc1ccccc1N=Nc1c(N)[nH]n(-c2ccccc2)c1=O | nt | nt | 10* | nt | 8.1* | 6.0*
O=C(NCCN1CCC(n2c(=O)[nH]c3ccccc32)CC1)c1cccc(F)c1 | 94 | -1 | -4 | -2 | nt | nt
COc1cc2c(cc1OC)-c1cc(Nc3ccc(C)cc3)nc(=O)n1CC2 | 98 | 4 | 9.9* | -1 | 9.2* | 4
c1ccc(C2Nc3ccccc3-c3nc4ccccc4n32)nc1 (stereo not drawn) | 97 | 3 | 10* | -5 | 1 | 1
Cc1cc(NC(=O)c2ccccc2)sc1C | 92 | 1 | 19* | -2 | 8 | 8.6*
COc1ccc(/C=N/N=C2/NC(=O)C(CC(=O)NC(C)C)S2)cc1 (stereo not drawn) | 95 | 1 | 1 | -5 | nt | nt
CC(=O)OCc1ccccc1Sc1ccccc1C(=O)NCc1ccccc1 | 101 | -2 | 10* | -1 | 1 | 0
CN(C)/C=C/C(=O)c1ccc2noc(-c3ccc(F)cc3)c2c1 | 101 | 1 | 11* | -2 | -1 | 0
O=C(Nc1cccc(F)c1)c1ccc(-n2cncn2)c2ccoc12 | 89 | 0 | 12* | -7 | 8.2* | 8.7*
CS(=O)(=O)c1ccc(C(=O)OCC(=O)N2CCN(CCC3CCCCC3)CC2)cc1[N+](=O)[O-] | 96 | 1 | -11 | -3 | nt | nt
COc1cccc(CNS(=O)(=O)c2c(C(=O)N3CCCCCC3)c(C)n(C)c2C)c1 | 97 | 0 | 9.8* | -2 | 0 | -1
c1ccc(CSc2nnc(NC3CCCCC3)s2)cc1 | 97 | 0 | 16* | -4 | 6 | 8.6*
COc1ccc(NC(=O)CCc2nnc3ccc(N4CCC(C)CC4)nn23)cc1OC | 106 | 1 | -1 | -1 | nt | nt
O=C(Nc1ccc2c(c1)ncn2-c1ccccc1)c1ccco1 | 92 | 0 | 11* | -11 | 16* | 7.9*
O=C(Nc1nc2ccccc2[nH]1)C1CCC1 | 90 | 0 | 8.9* | -4 | 3 | 8.7*
COc1ccc(C(=O)/C=C/c2cccs2)c(OC(=O)N2CCOCC2)c1 | 102 | 4 | 1 | -6 | nt | nt
CCN(CCC(=O)Nc1cc(OC)ccc1OC)Cc1ccccc1 | nt | -1 | -3 | nt | nt | nt
C=CCN(C(=O)c1csnn1)C(C(=O)NCc1ccc(F)cc1)c1ccc(F)cc1 (stereo not drawn) | 96 | 0 | 0 | 0 | nt | nt
CC(C)Nc1ccc(Nc2ccnc3cc4ccccc4cc23)cc1 | 105 | 0 | 12* | 1 | 9.1* | 0
CCCCCCCCN1C(=O)[C@H](CC(=O)NCCCC)C[C@@]2(C(=O)OC)CC(C)(C)CC=C12 | nt | -1 | -3 | nt | nt | nt
COc1cc(C=O)ccc1OCc1ccccc1Br | 95 | 0 | 15* | -4 | 7 | 8.0*
Fc1ccc(-c2nc3ccc(Br)cn3c2Cc2cccc(F)c2)cc1 | 104 | 1 | 0 | -1 | nt | nt
COc1ccccc1Cn1c(-c2ccco2)nc2nc3ccccc3nc21 | 110 | 2 | 8.6* | -2 | 4 | 1
C=CCOC(=O)N1CCN(C(=O)c2ccc3nc(C)n(C4CCCC4)c3c2)CC1 | nt | nt | -2 | nt | nt | nt
SMILES | ABCB6 inh MLPCN | MsrA inh | SMARCA2 activ | MsrA act | SMARCA2 conf | GAL4-VP16 Luc
Cc1ccc(O)c(NC(=O)C2CCCN2C(=O)OCc2ccccc2)c1 (stereo not drawn) | 93 | 0 | 9.6* | -4 | -1 | 1
COc1ccc2c(c1)CNC2CS(=O)(=O)NCC(C)C (stereo not drawn) | nt | nt | 3 | nt | nt | nt
CCn1c(=O)cc(SCC(=O)Nc2ccc(C)cn2)c2ccccc21 | 92 | -1 | 9.2* | 1 | 15* | 0
COc1ccc2cc3cc(C(=O)NC(C)C)oc3nc2c1 | 100 | 4 | 9.1* | -5 | 5 | 5
COc1ccc(C(N)=S)cc1 | 99 | 1 | -1 | 7 | nt | nt
Cc1cc(NC(=O)CCS(=O)(=O)c2nc(-c3ccccc3)cc(C(F)(F)F)n2)no1 | 97 | 0 | 9.3* | -4 | -15 | 3
CCOc1ccc(-n2c(SC/C=C/c3ccccc3)nnc2-c2ccco2)cc1 | nt | nt | -6 | nt | nt | nt
CCCc1c(-c2ccc(Cl)cc2)ncn1Cc1cccc(-c2ccccc2)c1 | nt | -1 | -3 | nt | nt | nt
CCCCN1CC(=O)N2[C@H](C[C@@]3(C)c4ccccc4N(S(=O)(=O)c4ccccc4)[C@@H]23)C1=O | nt | nt | -1 | nt | nt | nt
CC1CCN(C(=S)NCCc2ccccc2)CC1 | 106 | 0 | 8.7* | -7 | 11* | 6.7*
CCN(CC)CCCNc1nc2ccccc2c2[nH]c3ccc(OC)cc3c12 | 112 | 4 | 54* | 0 | -15 | -1
CN(Cc1ccccc1)S(=O)(=O)c1cccc(C(=O)OCc2cccc([N+](=O)[O-])c2)c1 | nt | nt | -1 | nt | nt | nt
CCN(CC)CCCNc1nc2cc(OC)c(OC)cc2c2nc(-c3ccccc3)nn12 | 96 | 1 | 4 | -6 | nt | nt
Cc1ccc2nc(-c3ccc(F)cc3)c(Cc3cccc(F)c3)n2c1 | nt | 1 | 8.6* | nt | 3 | 1
CCN(CC)CCCOc1nc(C)nc2c1oc1ccccc12 | 96 | 0 | -3 | -4 | nt | nt
O=C(CSc1nnc(-c2cccnc2)n1-c1ccccc1)c1ccccc1Cl | nt | nt | 8.6* | nt | 2 | 1
CCCC[C@H]1C2CC(OC(=O)Nc3ccc(C)cc3)C(C2)[C@H]2CCCCN21 (stereo partly drawn) | nt | nt | -3 | nt | nt | nt
CCOC(=O)NC[C@@]1(C(=O)OC)CC(=O)N(Cc2ccc(Cl)cc2)[C@@H]1c1ccc(OC)cc1 | nt | nt | -3 | nt | nt | nt
C=CCN1C(=O)[C@@H](CC(=O)N2CCOCC2)[C@]2(C(=O)OCC)CCCCC/C=C/12 | nt | nt | 0 | nt | nt | nt
Cc1ccc(C(=O)N(C)Cc2nc3ccccc3c(=O)[nH]2)cc1NC(=O)c1ccco1 | 100 | -1 | 8.1* | -9 | -1 | 1
O=C1C(SCCO)=C(SCCO)C(=O)c2ccccc21 | 152 | 1 | -11 | 0 | nt | nt
COP(=O)(OC)C(Cc1ccccc1)NC(=O)CNC(=O)OCc1ccccc1 (stereo not drawn) | nt | nt | 1 | nt | nt | nt
CCCCCn1cnc2sc(-c3ccccc3)cc2c1=O | 90 | 1 | 3 | 1 | nt | nt
CN(CC#Cc1ccccc1)C(N)=NC(=O)/C=C/c1cccc(C(F)(F)F)c1 | nt | nt | -3 | nt | nt | nt
O=C(Nc1ccccc1Cl)c1ccc([N+](=O)[O-])o1 | 102 | 0 | 9.0* | 5 | 18* | 3
N#Cc1ccccc1OCC(=O)Nc1ccc2c(c1)OCO2 | 98 | -1 | 9.0* | 1 | 18* | 7.6*

High-throughput results: PubChem BioAssay, several laboratories
